RE007 growth inh: less growth of the S. pombe RE007 Vpr strain | S. pombe RE007 Vpr strain, BacTiter-Glo ATP luminescence, 24 h | Potency, µM (top dose mostly 92.2 µM), for inactives: at the highest dose activity change, negative = less growth, hits mostly inhibitors | 360,000 tested, 0.21% active | AID 651644; active means well fitted falling curve with a large enough effect; inconclusive means small, poorly fitted or top-dose-only effect; inactive means no such curve, though single readings can be large or run the other way; further: nearly all actives have a fitted effect of over 50% in size
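Fission yeast RE007 carrying one integrated HIV-1 vpr copy, seeded at OD 0.01 in PMG+AL medium with 23 nL pinned compound. Grown 24 h at 30 degrees; viability read by BacTiter-Glo luminescence after 5 min.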
Tb PYK inh: inhibitors of Trypanosoma brucei pyruvate kinase. TbPYK enzyme, Kinase-Glo Plus ATP luminescence, 45 min. 410,000 tested, 0.12% active. Potency, µM (titrated, usually from 76.8 µM), for inactives: at the top dose activity, negative = inhibition, actives largely listed as inhibitors; further: nearly all actives have a fitted effect of over 50% in size
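TbPYK + substrate in 50 mM TEA pH 7.2, 100 mM KCl, 10 mM MgCl2, 0.05% BSA, 0.01% Tween-20; cpd pinned; ADP 130 uM final; 45 min RT; Kinase-Glo Plus 10 min; luminescence endpoint.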
Sm TGR block: blocks Schistosoma mansoni thioredoxin glutathione reductase | purified TGR, DTNB reduction, TNB absorbance 405 nm | Potency, µM (titrated, usually from 114 µM), without a hit: at the top dose activity change, negative = inhibition, most hits filed as inhibitors | 360,000 tested, 3% active | AID 485364; further: nearly all actives have a fitted effect of over 60% in size
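Kinetic colorimetric format: TGR-catalysed, NADPH-driven DTNB reduction monitored via TNB absorbance. Enzyme dispensed at 20 nM; compound exposure 15 min at room temperature before reaction start.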
LmPK inhibitor: blocks Leishmania mexicana pyruvate kinase activity | Q27686 | purified LmPK, Kinase-Glo ATP luminescence, 1 h | Potency, µM (highest dose often 57.5 µM), for inactives: top-dose activity change, negative = inhibition, actives largely listed as inhibitors | 290,000 tested, 0.37% active
Target sequence (Q27686 whole entry, looked up): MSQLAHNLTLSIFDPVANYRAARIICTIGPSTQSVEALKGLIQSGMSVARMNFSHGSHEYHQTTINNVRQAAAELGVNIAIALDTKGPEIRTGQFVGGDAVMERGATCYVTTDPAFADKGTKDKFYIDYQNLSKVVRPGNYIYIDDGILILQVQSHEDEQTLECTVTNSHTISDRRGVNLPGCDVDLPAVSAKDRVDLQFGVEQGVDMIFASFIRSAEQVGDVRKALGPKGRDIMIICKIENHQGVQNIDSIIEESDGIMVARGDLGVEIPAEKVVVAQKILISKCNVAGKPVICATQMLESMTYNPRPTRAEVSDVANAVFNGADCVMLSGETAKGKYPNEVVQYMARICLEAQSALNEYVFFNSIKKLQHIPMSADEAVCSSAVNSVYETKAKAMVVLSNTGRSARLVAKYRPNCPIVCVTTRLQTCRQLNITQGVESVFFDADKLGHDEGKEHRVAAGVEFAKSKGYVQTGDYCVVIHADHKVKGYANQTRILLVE
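Kinase-Glo luminescence read after 1 h RT reaction of 0.1 nM LmPK with 0.5 mM PEP and 0.1 mM ADP. Activity scaled between uninhibited and enzyme-free controls.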
* = called active by the depositor; ? = inconclusive; . = no result shown; [ ] = dose if it differs, or a comment. Most compounds without a hit are left out; they make up all but 3% or so of the library. Unless noted, the call rests on the fitted dose curve; in most records, active means well fitted curve in the direction sought with a large enough effect; inconclusive means small, poorly fitted or top-dose-only effect, or another doubt; inactive means no such curve, though single readings can be large; an effect the other way counts as inactive or inconclusive. On the % scale 0 is the no-effect control and ±100 the full control effect; potency means the concentration at half of the fitted maximal effect.

SMILES	RE007 growth inh	Tb PYK inh	Sm TGR block	LmPK inhibitor
O=C(/C=C\Nc1ccccn1)c1ccccc1	0%	-16%	-3%	13µM*
C=C1c2cccc(O)c2C(O)=C2C(=O)[C@]3(O)C(O)=C(C(N)=O)C(=O)[C@@H](N(C)C)[C@@H]3[C@@H](O)[C@H]12	-5%	?	35µM*	1%
CCOc1cc(C(C(=O)NCC2CCCO2)N(C(=O)Cn2nnc3ccccc32)c2ccc(NC(C)=O)cc2)ccc1O (configuration not stated)	2%	-8%	22µM*	-2%
CCN1C(=O)CC(N2CCOCC2)C1=O (configuration not stated)	-15%	2%	-10%	3%
CCc1ccc2ncc(S(=O)(=O)c3ccc(Cl)cc3)c(N3CCN(CC)CC3)c2c1	.	-2%	-2%	.
CCSc1nc(-c2ccc(OC)cc2)nc2c1Cc1c(CO)cnc(C)c1O2	.	-6%	-23%	.
COC(=O)N1C(c2ccccc2)=Cc2ccccc2C1C1(C(=O)OC)CCCC1=O (configuration not stated)	.	.	.	-5%[11.5 µM]
CC(=O)Nc1ccc(NCc2cccs2)cc1	7%	-1%	17%	1%
O=C(/C=C/Nc1cccc(O)c1)c1ccccc1	1%	-12%	?	14µM*
COc1ccc(-c2nc(CS(=O)CC(=O)NCc3ccc(Cl)cc3)c(C)o2)cc1 (configuration not stated)	5%	0%	?	12%
COc1ccc(C2NC(=O)NC(O)(C(F)(F)F)C2C(=O)c2ccccc2)cc1OC (configuration not stated)	0%	-15%	35µM*	8%
Cc1ccc(Nc2ccc([N+](=O)[O-])nc2[N+](=O)[O-])cc1	0%	-13%	45µM*	-2%
c1ccc(Nc2cccc(Nc3ccccc3)n2)cc1	?	3%	2.8µM*	5%
CC(C)Nc1ccc(Nc2ccccc2)cc1	?	?	8.9µM*	.
Cc1nc2ccc(NC(=S)NCc3ccccc3)cc2nc1C	30%	-1%	40µM*	1%
CC(=O)OCC1=C(C(=O)O)N2C(=O)[C@@H](N)[C@@H]2SC1	.	-7%[33.2 µM]	.	.
COc1cccc(N2CCN(Cc3cc(=O)oc4cc(C)ccc34)CC2)c1	.	1%	7%	.
O=C(c1ccc(CS(=O)(=O)c2ccc(Br)cc2)o1)N1CCCCCC1	-6%	-2%	35µM*	12%
CCC(=NCc1ccco1)c1c(O)n(C)c(=O)n(C)c1=O	-16%	-2%	25µM*	2%
N#CCCN(C(=O)COC(=O)c1cc2ccccc2oc1=O)c1ccccc1	-14%	3%	-8%	.
O=C(c1ccc(CS(=O)c2ccccc2Cl)o1)N1CCCCCC1 (configuration not stated)	-3%	-5%	40µM*	-8%
COc1ccc(NC(=S)NC(=O)c2ccccc2)cn1	-9%	-4%	35µM*	-1%
CCC(=O)N1CCCC1(C)C(=O)Nc1cc(OC)ccc1OC (configuration not stated)	9%[18.4 µM]	-9%	.	.
CC1(C(=O)NS(=O)(=O)c2cccc(OC(F)F)c2)CCN1C(=O)C/C=C/c1ccccc1 (configuration not stated)	2%	-4%	.	.
O=C(CCN1C(=O)C2C3C=CC(C4CC34)C2C1=O)Oc1cccc2cccnc12 (configuration not stated)	14µM*	-11%	4%	1%
SMILES	RE007 growth inh	Tb PYK inh	Sm TGR block	LmPK inhibitor
CC(=O)c1cccc(NC(=S)NC2CCCCC2)c1	-3%	2%	-28%	2%
O=C(c1nc[nH]c1C(=O)N1CCc2ccccc2C1)N1CCc2ccccc2C1	5%	3%	3%	.
CSc1ccc(CCNC(=O)Cn2ncc3c(=O)oc4ccccc4c32)cc1	.	-2%	-17%	.
O=c1c2ccccc2sn1-c1ccccc1	8.9µM*	?	6%	?
O=C(O)CCCNC(=O)/C=C/c1ccco1	6%	-3%	4.5µM*	9%
O=C(CC(Nc1ccc(Cl)cc1)C(=O)O)c1ccccc1 (configuration not stated)	-16%	-19%	0.71µM*	?
CC#CCN1c2ccccc2[C@]23C[C@@H](C(=O)OC)N(S(=O)(=O)c4c(C)noc4C)C2=NC(C(=O)OC)=C(C(=O)OC)[C@H]13	.	.	.	-5%[11.5 µM]
O=C(O)/C=C1\NC(=O)c2ccccc21	-9%	?	13%	3%
COC(=O)[C@@H](NC(=O)N1CCc2nc(-c3ccccc3)c3c(c2C1)CO[C@@H](C)C3)C(C)C	.	.	.	-1%[11.5 µM]
CN1C(=O)NC(=O)/C(=C\c2ccc([N+](=O)[O-])o2)C1=O	-10%	?	7.9µM*	-26%
CCC(NC(=O)C(C)NC)C(=O)N1CCCC1C(=O)NC1CCCc2ccccc21 (configuration not stated)	-15%	1%	32µM*	.
CCOc1ccc(NC(=O)CSc2nnc(-c3cc(C)[nH]n3)n2N)cc1	5%	2%	0%	5%
Cc1cccc(Cn2c(=O)n3nc(-c4ccccc4)nc3c3ccccc32)c1	.	0%	2%	.
COc1cccc(OC)c1NC(=O)Cn1nc(-c2ccc3c(c2)OCCO3)ccc1=O	-1%	-3%	0%	-3%
O=C1CCCc2c1cc(C(=O)O)c(=O)n2-c1ccccc1	3%	-1%	0%	-13%
O=C(NCc1ccco1)c1cccc(S(=O)(=O)N2CCCC2)c1	-18%	-4%	50µM*	13%
COC(=O)c1ccc(NC(=O)CC2C(=O)N(c3ccccc3)C(=O)N2C2CCCC2)cc1 (configuration not stated)	.	-1%	-9%	.
CCOc1cc(C2c3c(n[nH]c3C)C(=O)N2c2ccc(C)cc2)ccc1O (configuration not stated)	8%	3%	18µM*	0%
O=c1c(-c2ccc(F)c(F)c2)nc2cncnc2n1Cc1ccccc1	.	-5%	.	.
c1coc(-c2nc3ccccc3nc2-c2ccco2)c1	-12%	?	3.5µM*	2%
O=C(NCc1ccco1)/C(=C\c1ccco1)NC(=O)c1ccc(Br)o1	-19%	-12%	28µM*	7%
CN1CCc2c(C#N)c(Cl)nc(Cl)c2C1	9%	0%	32µM*	-2%
CC(=O)c1cccc(NC(=S)NC(=O)c2cccc(C)c2)c1	.	-7%	28µM*	-1%
CC(C)(CO)C(O)C(=O)NCCCC(=O)O (configuration not stated)	.	3%	.	.
Cc1ccc(CNC(=O)c2oc3c(c2C)-c2nn(Cc4ccc(Cl)cc4)cc2CC3)cc1	.	1%	3%	.
CCCCOc1cccc(C(=O)O)c1	-23%	-14%	6%	-2%

High-throughput results deposited in PubChem by National Center for Advancing Translational Sciences (NCATS).
